Hits are enriched below; roughly 1.4% of the tested compounds scored in any of these assays.
E coli Lon inh: E. coli protease La inhibition. 360,000 compounds, 0.42% hits. purified E. coli Lon protease, fluorescence polarization. inhibition, % at 7.94 µM. P0A9M0; in the data active = inhibition above about 13%, passing the limit was not always enough;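 also: 0% = enzyme with probe and DMSO and 100% = no enzyme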
EBV gp42 inh: blocks Epstein-Barr virus glycoprotein 42 binding. Q1HVG2. Fluorescence polarization binding assay, mP read-out. inhibition, % (tested at 21.74 µM). 220,000 compounds, 0.42% hits; in the data active = inhibition above about 50%
Target sequence (Q1HVG2 whole entry, looked up): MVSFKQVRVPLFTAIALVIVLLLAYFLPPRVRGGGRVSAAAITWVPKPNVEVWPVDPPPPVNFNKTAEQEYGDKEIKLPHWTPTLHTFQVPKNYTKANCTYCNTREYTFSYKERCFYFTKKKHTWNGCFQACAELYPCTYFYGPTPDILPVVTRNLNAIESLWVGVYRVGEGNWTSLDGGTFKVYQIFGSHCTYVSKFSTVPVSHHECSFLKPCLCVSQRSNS
Bcl-xL primary: inhibitors of human Bcl-xL; inhibition, % at 10.9 µM; 320,000 compounds, 0.7% hits; GST-Bcl-xL / FITC-Bim BH3 peptide fluorescence polarization; AID 2129;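 active = inhibition above the mean of all tested compounds plus 3 SD, cutoff set per campaign, cut at about 30% in these data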;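 also: 0% = DMSO wells and 100% = unlabeled Bim-BH3 peptide competitor; inhibitors lower millipolarization by displacing the labeled peptide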
Target sequence (Q07817 whole entry, looked up): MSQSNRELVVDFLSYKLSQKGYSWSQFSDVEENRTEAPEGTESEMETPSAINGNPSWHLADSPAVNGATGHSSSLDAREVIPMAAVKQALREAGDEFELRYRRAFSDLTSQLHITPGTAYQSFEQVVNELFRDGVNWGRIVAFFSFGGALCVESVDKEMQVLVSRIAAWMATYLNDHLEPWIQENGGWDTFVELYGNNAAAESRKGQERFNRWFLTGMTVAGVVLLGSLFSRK
MCL1 BIM primary: inhibitors of human MCL1 binding to BIM-BH3 peptide | 320,000 compounds, 0.68% hits | AID 2057 | GST-MCL1 / FITC-Bim-BH3 fluorescence polarization | inhibition, % at 10.9 µM;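 active = inhibition above the mean inhibition of all tested compounds plus 3 SD, set per campaign, cut at about 40% in these data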;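 also: 0% = DMSO wells and 100% = unlabeled Bim-BH3 peptide control; higher means more loss of mP so more displacement of Bim peptide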
MEX-5 binding: C. elegans MEX-5 TCR-2 RNA binding activity; MEX-5/FITC-TCR2 RNA binding, fluorescence polarization; stronger effect = lower value; activity score (negative = inhibition of binding), % at 10 µM; 300,000 compounds, 0.38% hits;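 active = inhibition past about -25% in most replicates, and total fluorescence under double the plate's negative control median, limit read from the data; inconclusive = replicates evenly split on the limit, or fluorescence at least double controls; inactive = too little inhibition in most replicates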;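 also: 0% = DMSO and -100% = 5 µM competing unlabeled TCR2 RNA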
GLD-1 RNA inh: GLD-1-TGE RNA interaction inhibition (C. elegans) | Q17339 | purified GLD-1 + fluorescein TGE RNA, fluorescence polarization | inhibition, % at 5.96 µM | 320,000 compounds, 0.44% hits;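 active = percent inhibition above a per-plate cutoff, the plate mean of test compounds plus 3 SD, cut at about 30% in these data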;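 also: 0% = DMSO wells with GLD-1 and probe and 100% = wells lacking GLD-1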
* marks the source's active call; other numbers are inactive results; i = inactive; ? = inconclusive; nt = no result shown.

SMILES	E coli Lon inh	EBV gp42 inh	Bcl-xL primary	MCL1 BIM primary	MEX-5 binding	GLD-1 RNA inh
CSc1ccc(/C=C/C(=O)OCC(=O)N(C)CCC#N)cc1	-7	0	7	1	-2	-7
NNC(=O)c1csc(-c2ncc(C(F)(F)F)cc2Cl)n1	9	-2	6	1	0	1
CCOc1ccc(S(=O)(=O)Nc2ncn[nH]2)cc1	1	nt	4	5	3	-6
O=C(OCN1C(=O)c2ccccc2C1=O)c1cc(S(=O)(=O)N2CCOCC2)ccc1F	-3	nt	nt	nt	nt	nt
C=CCn1c(Cc2ccccc2)n[nH]c1=S	4	-20	-3	6	-1	3
CC(C)OCCCn1c(-c2ccco2)nc2nc3ccccc3nc21	-46	-12	35*	25	nt	14
O=C1NCCN(Cc2cccc(Oc3ccccc3)c2)C1CC(=O)N1CCCO1 (centres undefined)	-4	-11	4	-4	4	2
CCOC(=O)c1c(C)[nH]c(C(=O)OCC(=O)NC2(C#N)CCCCC2)c1C	-11	nt	0	-2	-2	4
O=C(c1cccs1)N1CCCC(c2nc3c(nnn3Cc3ccccc3Cl)c(=O)[nH]2)C1 (centres undefined)	0	nt	8	9	0	5
O=C1CCCN1CCCN1CC(C(=O)N(CCO)Cc2ccccc2)CCC1=O (centres undefined)	-7	nt	-1	-1	0	-5
COc1ccc(OCCN(C)C(=O)c2cccc(S(=O)(=O)N(C)c3ccccc3)c2)cc1	0	nt	1	3	nt	0
CC(Cc1ccc(O)c(O)c1)C(C)Cc1ccc(O)c(O)c1 (centres undefined)	nt	nt	31*	38	-36*	15
COc1ccc2c3c([nH]c2c1)C1CC2C(CC(O)C(OC)C2C(=O)O)CN1CC3 (centres undefined)	-6	6	40*	41*	-35*	-3
CN(C)CC(C)(C)CNS(=O)(=O)CC12CCC(CC1=O)C2(C)C (centres undefined)	3	-4	5	11	4	3
CC(C)(CNC(=O)CNC(=O)c1ccccc1F)N1CCOCC1	-11	nt	2	4	nt	2
O=C(NCc1cc(C(F)(F)F)ccc1Cl)c1cccc2c1C(=O)c1ccc(N3CCC(Cc4ccccc4)CC3)cc1S2(=O)=O	-10	nt	nt	nt	nt	159*
COc1ccc(C2=NN(C(=O)/C=C/c3ccccc3)C(c3ccccc3)C2)c(OC(C)=O)c1 (centres undefined)	9	-11	-2	-1	2	4
N#CC1(C#N)CC(C=O)=C(N)C1(C#N)CC(=O)C12CC3CC(CC(C3)C1)C2 (centres undefined)	-19	142*	11	-1	1	-9
c1ccc(-c2cn3nc(-c4ccccc4)c(-c4ccccc4)nc3n2)cc1	-11	128*	15	13	-27*	4
Cc1cccc(NC(=O)c2cccc3c2-c2ccccc2C3=O)n1	-9	-3	67*	-1	0	4
Cc1ccc(OCCCC(=O)N(C)CC(=O)Nc2c(C)cccc2C)cc1	-5	nt	nt	nt	nt	nt
COc1ccc(-n2c(SCC(=O)Nc3cc(C)on3)nc3c([nH]c4ccccc43)c2=O)cc1OC	12	nt	5	7	-1	-5
CC(C)(C)NC1=NCCNC(c2ccccc2)=C1	-5	nt	nt	nt	nt	nt
Cc1ccn2cc(CCNC(=O)COc3ccccc3)nc2c1	-12	-7	-1	2	3	3
Cc1cccn2c(=O)c3cc(S(=O)(=O)c4ccccc4)c(=N)n(CC4CCCO4)c3nc12 (centres undefined)	nt	-1	5	0	-39*	-3
SMILES	E coli Lon inh	EBV gp42 inh	Bcl-xL primary	MCL1 BIM primary	MEX-5 binding	GLD-1 RNA inh
Cc1ccc(-c2csc3nc(C)n(N)c(=O)c23)cc1	2	2	15	3	2	0
COCC1CCN(C(=O)CC2C(=O)NCCN2Cc2cccc(Oc3ccccc3)c2)CC1 (centres undefined)	3	nt	12	7	-26*	3
CCCOc1cc(N(CC)CC)ccc1/C=C(/C#N)c1nc2ccc(C)cc2[nH]1	i	92*	-48	-83	-4	-42
N#Cc1ccc(-c2cccnc2)nc1SCC(=O)c1ccccc1	-247	-17	36*	20	4	-87
O=C(N/N=C/c1ccc(O)c(O)c1)N/N=C/c1ccc(O)c(O)c1	-3	nt	nt	nt	-39*	nt
CC(=O)c1cccc(NC(=O)c2ccc(-c3ccccc3[N+](=O)[O-])o2)c1	-2	4	0	-2	2	8
N=c1c(S(=O)(=O)c2ccc(Cl)cc2)cc2c(=O)n3ccccc3nc2n1C1CCCC1	-6	nt	2	23	-35*	1
COc1ccc(OC)c(/C=c2\sc3nc(-c4cccs4)nn3c2=O)c1	11	135*	-13	-30	-51*	-12
Cc1csc(NC(=O)c2cc(C)nc3ccccc23)n1	-6	-12	-13	-4	0	4
CC(=O)N1CCc2cc(N=NC3=C(O)CC(C)(C)CC3=O)ccc21	-38	-78	-13	-26	-1	-26
O=S(=O)(Nc1nc2ccccc2nc1N1CCN(c2ccccn2)CC1)c1ccc(Cl)cc1	10	64*	nt	nt	nt	nt
COc1ccc(CN2C(=O)c3cccnc3C2=O)cc1S(=O)(=O)N(C)c1cccc(C)c1	3	nt	3	-1	-2	-5
O=C(Nc1ccnn1C1CCN(CC2CC=CCC2)CC1)c1ccccc1 (centres undefined)	2	nt	nt	nt	-27*	nt
COc1ccc(OC)c(NC(=O)c2cccc(NC(=O)c3ccco3)c2)c1	-18	nt	nt	nt	nt	nt
CCN(CC)Cc1c(O)ccc2cc(-c3nc4ccccc4n3C)c(=O)oc12	-15	nt	36*	30	-7	-7
O=C(/C(=C(\[O-])c1ccccc1)[n+]1ccc2ccccc2c1)c1ccc([N+](=O)[O-])cc1	0	-6	9	14	0	1
COCCNc1c(-c2cc3ccc(C)c(C)c3[nH]c2=O)nc2ccccn12	6	-20	3	-2	0	-3
COc1ccccc1N1N=C(c2ccc([N+](=O)[O-])cc2)CC1c1ccccc1 (centres undefined)	-91	nt	56*	38	2	-2
CCCCC1=CC2=CC(=O)C(C)(OC(=O)CC)C(=O)C2=CN1CCN1CCOCC1 (centres undefined)	nt	12	31*	37	-10	21
COc1cc(NC(=O)CSc2nc3ncnc(N)c3[nH]2)c(C(=O)O)cc1OC	-4	nt	1	1	-31*	2
Cc1cccn2c(=O)c(C=O)c(Cl)nc12	-3	2	27	24	-2	14
COc1cccc(CNC(=O)Cn2c(=O)c3cccn3c3ccccc32)c1	-9	nt	6	3	0	1

High-throughput results deposited in PubChem by several laboratories.
